Screening data (PubChem BioAssay)
In the library only some 6.6% were active in any assay of this set; here they are far more common.
HT1080-NT tox: qHTS for induction of synthetic lethality in tumor cells producing 2HG: qHTS for the HT-1080-NT fibrosarcoma cell line; Potency, µM (titrated, usually from 46.1 µM), for the others: top-dose activity, negative = less viability, most hits filed as cytotoxic; HT-1080-NT fibrosarcoma viability, CellTiter-Glo ATP luminescence, 48 h; 1.6% of 360,000 active; AID 686970, 2013;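 also: NT is the 2HG producing partner of a matched IDH1 knockdown line; 0% = DMSO-treated cells and -100% = media-only wells without cells; nearly all actives have a fitted effect of over 55% in size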
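Viability of the 2HG-overproducing fibrosarcoma line after 48 hours of compound exposure at 37 degrees C was determined by luminescence with CellTiter-Glo, and concentration-effect curves were then fitted and categorized.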
HT1080 IDH1KD tx: qHTS for induction of synthetic lethality in tumor cells producing 2HG: qHTS for the HT-1080-IDH1KD cell line. HT-1080 IDH1 knockdown viability, ATP luminescence, 48 h. Potency, µM (top dose mostly 46.1 µM), for the others: top-dose activity, negative = toxicity, most hits filed as cytotoxic. 2% of 360,000 active;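 also: 0% = DMSO wells and -100% = cell-free medium wells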
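Luminescent ATP read-out (CellTiter-Glo, 10 min at room temperature) after 48 h compound exposure at 37 °C gave viability of IDH1-knockdown HT-1080 cells. Activity was normalised to DMSO and cell-free wells, then fitted as concentration-response curves.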
TGFb SMAD3 inh: qHTS for Inhibitors of TGF-b. HepG2 CAGA-GFP TGF-b/SMAD3 reporter, GFP fluorescence, 18 h; TGF-beta stimulated, 500 pg/mL final. Potency, µM (doses to about 46.1 µM), without a hit: at the top dose activity, negative = inhibition, hits mostly inhibitors. 1.2% of 410,000 active; also: % is scaled to controls: 0 for no effect and ±100 for the full control effect; nearly all actives have a fitted effect of over 65% in size
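First, reporter cells (HEPG2 CAGA-GFP) rested 2 h at 37 degrees C. Next, compounds were pinned in and TGF-beta added to 500 pg/mL final. After 18 h, GFP was imaged per cell and summed per well.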
KB-V1 cytotox: qHTS assay for MDR1-selective chemotherapeutics: Primary screen using the drug-selected MDR subline cells KB-V1; KB-V1 MDR cells viability, CellTiter-Glo, 72 h; Potency, µM (top dose mostly 46.1 µM), most hits filed as cytotoxic; 3.4% of 400,000 active; AID 1347076, 2019; also: % is scaled to controls: 0 for no effect and ±100 for the full control effect; nearly all actives have a fitted effect of over 60% in size
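KB-V1 cells (P-gp-expressing MDR subline of KB-3-1) in phenol-red-free DMEM with 10% FBS were exposed to library compounds over a concentration series for 72 h at 37 degrees C. Viability read by CellTiter-Glo luminescence; concentration-effect curves fitted after normalization.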
HepG2 viability: qHTS for Inhibitors of TGF-b: Cytotox Counterscreen; Potency, µM (doses to about 46.1 µM), inactives show top-dose activity change, negative = cytotoxicity, actives largely listed as cytotoxic; 0.76% of 410,000 active; HepG2 CAGA-GFP viability, ATP luminescence, 18 h
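CellTiter-Glo luminescence gave cytotoxicity after 18 hours at 37 degrees C. The cells were HepG2 CAGA-GFP in 1% FBS DMEM, stimulated with 500 pg/mL TGF-beta after compound addition. %Activity was normalised to no-cell wells (complete cell-killing) and DMSO (no toxicity), and curves were fitted and classified.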
KB-3-1 tox: qHTS assay for MDR1-selective chemotherapeutics: Primary screen using the parental adenocarcinoma cell KB-3-1 | 1.4% of 400,000 active | Potency, µM (top dose mostly 46.1 µM), usual class: cytotoxic | KB-3-1 viability, CellTiter-Glo ATP luminescence, 72 h; also: % is scaled to controls: 0 for no effect and ±100 for the full control effect; nearly all actives have a fitted effect of over 60% in size
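Cytotoxicity in the drug-sensitive parental line KB-3-1 was scored as loss of CellTiter-Glo luminescence following 72 h incubation with compound. Values come from curve fitting of normalized concentration-response data.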
Starred values were filed as active, the others as inactive; i = inactive; u = inconclusive; x = not tested or not shown; [ ] = another dose, or the depositor's remark. Calls follow the shape of the dose curve; as a rule, active = well fitted curve in the direction sought with a large enough effect; inconclusive = small, poorly fitted or top-dose-only effect, or another doubt; inactive = no such curve, though single readings can be large; an effect the other way counts as inactive or inconclusive. Potency is read from the fitted curve at half-maximal effect.

SMILES	HT1080-NT tox	HT1080 IDH1KD tx	TGFb SMAD3 inh	KB-V1 cytotox	HepG2 viability	KB-3-1 tox
Cc1ccc(C(=O)Nc2cc3cc(Cl)ccc3oc2=O)cc1	x	x	0%	x	5%	x
O=C(N/N=C/c1sc2ccccc2c1O)c1ccccc1	8.2µM*	2.6µM*	-13%	u	-53%	i
COc1ccc(C(=O)N/N=C/c2ccc(OC)c(CSc3ccccn3)c2)cc1	-1%	-6%	3%	i	1%	i
COc1ccc(OC)c(NC(=O)CN2CCCN(Cc3ccccc3Cl)S2(=O)=O)c1	x	x	u	i	-30%	i
Fc1cccc(Cc2c(-c3ccco3)nc3ccc(Br)cn23)c1	u	16µM*	u	i	-97%	i
O=C(Nc1ccc2c(c1)OCO2)c1cc(C2CCCN(C(=O)CCCc3ccccc3)C2)on1 (centres undefined)	16µM*	u	-23%	i	-22%	i
CCOc1cc(C#N)c(NC(=O)Cn2nnc(-c3ccc(C)cc3)n2)cc1OCC	x	x	-8%	i	-61%	i
N#Cc1ccc(N2CCN(S(=O)(=O)c3ccc4c(c3)CC(=O)N4)CC2)cc1	x	x	x	i	x	u
Cc1cc(C(=O)NNc2ccc(F)cc2)no1	u	5.2µM*	-9%	i	-3%	u
C#CCNC(=O)C1CCN(c2ccc(S(=O)(=O)N3CCOCC3)cc2Cl)CC1	3%	-13%	-10%	u	-2%	u
CC(=O)Nc1nonc1-c1nc2ccccc2n1Cc1ccccc1	16µM*	12µM*	39%	16µM*	4%	15µM*
O=C(Nc1c(C(=O)c2ccccc2)oc2ccccc12)c1cc(-c2ccccc2O)n[nH]1	u	18µM*	-18%	u	-12%	u
CCN1CCOC(=O)C1CC(=O)Nc1cc(Cl)ccc1OC (centres undefined)	x	x	u	u	-3%	i
Cc1ccc(N=C2NC(=O)/C(=C\c3ccsc3)S2)c(C)c1	-9%	-8%	u	18µM*	-36%	i
COc1ccc(CCNS(=O)(=O)c2cccc(S(=O)(=O)N3CCCC3)c2)cc1OC	1%	2%[9.24 µM]	23%	18µM*	0%	i
CCc1nnc2n1N=C(c1ccc(Br)cc1)CS2	3%	6%	-1%	i	-4%	i
O=C(CNC(=O)c1ccccc1)OCC(=O)c1cccc2ccccc12	x	x	16%	i	-4%	u
Cc1ccc(SCC(Cc2ccccc2)N2CCN(CCc3ccccc3)CCC2=O)cc1 (centres undefined)	x	x	u	x	-11%	x
COc1ccc(C(=O)Nc2ccc3nc4n(c(=O)c3c2)CCCCC4)cc1OC	13%	6%	7%	i	5%	i
c1ccc(-c2nnc(SCc3nc4ccccc4[nH]3)n2Cc2ccco2)nc1	-5%	-9%	1%	2.6µM*	-21%	i
Cc1ccc(CCNC(=O)c2cc3cc(S(=O)(=O)N4CCCCC4)ccc3n2C)cc1	x	x	0%	x	-4%	x
CN1/C(=C\C(=O)c2ccco2)C(C)(C)c2ccccc21	u	10µM*	u	u	-31%	21µM*
COCCc1nn2c(=O)cc(COC(=O)C(c3ccccc3)c3ccccc3)nc2s1	x	x	-16%	i	-31%	i
O=C(NC(=S)Nc1cccc(Cl)c1N1CCCCC1)c1ccc2c(c1)OCCO2	11%	4%	u	15µM*	1%	i
